Several values for one entry are separate records, joined by “and”; a condition that tells them apart may be missing. Identical values can stand only once. Inconclusive results are not listed. Activity calls are given as the source filed them. Calls follow the shape of the dose curve; as a rule, active = well fitted inhibition curve with a large enough effect; inconclusive = small, poorly fitted or top-dose-only effect; inactive = flat fitted curve, though single readings scatter.
Assay: Primary qHTS for inhibitors of nuclear receptor binding SET domain protein 2 (NSD2) in an isogenic RCH-ACV NSD2 p.E1099K mutant (9B) (AID 1645876); also: nearly all actives have a fitted effect of over 70% in size
Conditions: RCH-ACV (leukaemia line) NSD2 E1099K (9B) viability, CellTiter-Glo, 72 h; series mostly up to 44.9 µM; activity change, negative = viability loss: at the top concentration
% is scaled to controls: 0 for no effect and ±100 for the full control effect; potency is read from the fitted curve at half-maximal effect.

| SMILES | activity change, negative = viability loss | outcome | Potency |
| --- | --- | --- | --- |
| CC12CCC(C(OC3OC(COC4OCC(O)(CO)C4O)C(O)C(O)C3O)C1)C(C)(C)O2 (stereo not drawn) | -8.59% [at 17.3 µM] (inactive) |  |  |
| CC(O)/C=C/C1C(C)C(O[C@@H]2O[C@H](CO)[C@@H](O)[C@H](O)[C@H]2O)C(O)CC1(C)C (stereo partly drawn) | -6.17% (inactive) |  |  |
| O=C1OCc2cc3cccc(O[C@@H]4O[C@H](CO)[C@@H](O)[C@H](O)[C@H]4O)c3c(O)c21 |  | inactive |  |
| C[C@H](Nc1ncnc2nc[nH]c12)c1cc2ccc(F)cc2nc1-c1ccccn1 |  |  | 833 nM (active) |
| COc1cc([C@H]2c3cc(O)c(OC)cc3C[C@@H](CO[C@@H]3O[C@H](CO)[C@@H](O)[C@H](O)[C@H]3O)[C@@H]2CO)ccc1O | -2.28% [at 17.3 µM] (inactive) |  |  |
| COc1ccc(C2(O)c3ccccc3NC(=O)C2O)cc1 (stereo not drawn) | -8.45% (inactive) |  |  |
| COc1c2c(c(C)c3c1C(=O)OC3)OC1(C)CC(O)C(C(C)(C)O)C(C)(CCC(=O)O)C1C2 (stereo not drawn) | 1.64% [at 17.3 µM] (inactive) |  |  |
| CC1(CCOC2OC(CO)C(O)C(O)C2O)CCC23OC2(C1)C(O)CC1C(C)(C(=O)O)CCCC13C (stereo not drawn) | -6.3% [at 17.3 µM] (inactive) |  |  |
| COc1ccc([C@@H]2OC[C@H]3[C@@H]2CO[C@@H]3c2ccc(OC3OC(CO)C(O)C(O)C3O)c(OC)c2)cc1OC (stereo partly drawn) | -13.6% [at 17.3 µM] (inactive) |  |  |
| C[C@@H]1O[C@@H](O[C@H]2[C@@H]3C=CO[C@@H](O[C@@H]4O[C@H](CO)[C@@H](O)[C@H](O)[C@H]4O)[C@@H]3[C@@]3(CO)O[C@@H]23)[C@H](OC(=O)/C=C/c2ccccc2)[C@H](O)[C@H]1O | -12.5% [at 17.3 µM] (inactive) |  |  |
| CC1CCC2(C=O)C(CO)=CCCC2C1(C)CC(=O)O (stereo not drawn) |  | inactive |  |
| CC1(O)CC(O)C2(O)C=COC(O[C@@H]3O[C@H](CO)[C@@H](O)[C@H](O)[C@H]3O)C12 (stereo partly drawn) |  | inactive |  |
| CC(C)(O)c1ccc2c(c1)C(O)C[C@H]1[C@](C)(C(=O)O)CCC[C@]21C (stereo partly drawn) | 3.23% (inactive) |  |  |
| COC1=CC(=O)CC(C)C12Oc1cc(OC)cc(O)c1C2=O (stereo not drawn) |  | inactive |  |
| CC(C)[C@H]1CC[C@@]2(O)COC(=O)[C@H]2[C@@H]1/C=C(\CO)C(=O)O | -1.08% (inactive) |  |  |
| CC(/C=C/C1=CC2=CC(=O)C(C)(O)C(O)C2=CO1)=C\C(C)CCO (stereo not drawn) | -6.71% (inactive) |  |  |
| C=C(CO[C@@H]1O[C@H](CO[C@@H]2OC[C@](O)(CO)[C@H]2O)[C@@H](O)[C@H](O)[C@H]1O)C1Cc2cc(C(C)=O)ccc2O1 (stereo partly drawn) | -11.8% [at 17.3 µM] (inactive) |  |  |
| CC(=O)O[C@H]1[C@H](O[C@H]2[C@@H]3C=CO[C@@H](O[C@@H]4O[C@H](CO)[C@@H](O)[C@H](O)[C@H]4O)[C@@H]3[C@@]3(CO)O[C@@H]23)O[C@@H](C)[C@H](OC(=O)/C=C/c2ccccc2)[C@H]1OC(=O)/C=C/c1ccccc1 |  | inactive [at 9.23 µM] |  |
| COc1ccc(CC2C(=O)NC(C)C(=O)N(C)C3Cc4ccc(cc4)Oc4cc(ccc4OC4OC(CO)C(O)C(O)C4O)CC(C(=O)NC(C)C(=O)NC(C)C(=O)N2C)N(C)C3=O)cc1 (stereo not drawn) |  |  | 13.8 nM (active) |
| CC(=O)O[C@@H]1[C@@H](OC(=O)/C=C/c2ccccc2)[C@@H](OC(C)=O)[C@H](O[C@H]2[C@@H]3C=CO[C@@H](O[C@@H]4O[C@H](CO)[C@@H](O)[C@H](O)[C@H]4O)[C@@H]3[C@@]3(CO)O[C@@H]23)O[C@H]1C | 2.44% [at 17.3 µM] (inactive) |  |  |
| CO[C@@H](C)Cn1c(=O)n(C)c2cnc3ccc(-c4cncc(C(C)(C)O)c4)cc3c21 |  |  | 166 nM (active) |
| CC(C)C1=CC2C(CC[C@]2(C)O)[C@](C)(O)CC1 (stereo partly drawn) | -4.33% (inactive) |  |  |
| CC1(C)CC[C@]2(C(=O)O[C@@H]3O[C@H](CO)[C@@H](O)[C@H](O)[C@H]3O)CC[C@]3(C)C(=CCC4[C@@]5(C)C[C@@H](O)[C@H](O)[C@](C)(C(=O)O)C5CC[C@]43C)C2C1O (stereo partly drawn) | -16.5% [at 17.3 µM] (inactive) |  |  |
| C=C(CCC1=C(C)[C@H]2[C@H](CC3[C@@H]4CC=C5C[C@@H](O)C[C@@H](O)[C@]5(C)C4[C@H](O)C[C@@]32C)O1)CO[C@@H]1O[C@H](CO)[C@@H](O)[C@H](O)[C@H]1O (stereo partly drawn) |  |  | 483 nM (active) |
| COc1c(C)c(OCC(O)C(C)(C)O)cc2c1COC2=O (stereo not drawn) |  | inactive |  |
| CC1=CCC(C(C)(C)O[C@@H]2O[C@H](CO[C@@H]3O[C@@H](C)[C@H](O)[C@@H](O)[C@H]3O)[C@@H](O)[C@H](O)[C@H]2O)CC1 (stereo partly drawn) |  | inactive [at 17.3 µM] |  |
| COc1ccc(/C=C/C(=O)O[C@H]2[C@H](O[C@H]3[C@@H]4C=CO[C@@H](O[C@@H]5O[C@H](CO)[C@@H](O)[C@H](O)[C@H]5O)[C@@H]4[C@@]4(CO)O[C@@H]34)O[C@@H](C)[C@H](O)[C@H]2OC(C)=O)cc1 | -8.32% [at 17.3 µM] (inactive) |  |  |
| Nc1ccc(/C=C/C(=O)NCc2cc3cc(-c4ccc(C(=O)N5CCC(F)(F)CC5)cc4)cc(-c4ccc(F)cc4)c3o2)cn1 |  |  | 235 nM (active) and 231 nM (active) |

Reference: PubChem BioAssay (NCATS)
